For 40 compounds, Potency results are on record in PubChem BioAssay (NCATS).

Records with an inconclusive call do not appear. Activity calls are given as the source filed them. The call rests on the fitted dose curve; in most records, active means well fitted cell-killing curve with a large enough effect; inconclusive means small, poorly fitted or top-dose-only effect, or effect the other way; inactive means no such curve, though single readings can be large or run the other way.
Potency means the concentration at half of the fitted maximal effect.

This test can be described thus: Quantitative High-Throughput drug screen in 47 multiple myeloma cell lines against the NCATS MIPE library collection: INA6_PLB cell viability assay (AID 1918965; further: nearly all actives have a fitted effect of over 55% in size). The note with it: INA6 myeloma viability, CellTiter-Glo ATP luminescence, 48 h; series mostly up to 45.8 µM. An excerpt: PI: Beverly A. Mock Ph.D.
Laboratory of Cancer Biology and Genetics,
Center for Cancer Research, National Cancer Institute,
National Institute of Health, Bethesda, Maryland
Drug resistance and disease progression are common in multiple myeloma (MM) patients, underscoring the need for new therapeutic combinations. […] We hypothesized that effective combinations would reduce MYC expression and enhance p16 activity. […] These preclinical data identify potentially useful drug combinations for evaluation in drug-resistant MM and reveal potential mechanisms of combined drug sensitivity.
Described herein is the primary MIPE qHTS used to cherrypick compounds. Validated compounds were then further tested for potential synergistic activiy.
[1] Peat TJ, Gaikwad SM, Dubois W, Gyabaah-Kessie N, Zhang S, Gorjifard S, Phyo Z, Andres M, Hughitt VK, Simpson RM, Miller MA, Girvin AT, Taylor A, Williams D, D'Antonio N, Zhang Y, Rajagopalan A, Flietner E, Wilson K, Zhang X, Shinn P, Klumpp-Thomas C, McKnight C, Itkin Z, Chen L, Kazandijian D, Zhang J, Michalowski AM, Simmons JK, Keats J, Thomas CJ, Mock BA. Drug combinations identified by high-throughput screening promote cell cycle transition and upregulate Smad pathways in myeloma. Cancer Lett. 2023 Aug 1;568:216284. doi: 10.1016/j.canlet.2023.216284. Epub 2023 Jun 24. PMID: 37356470; PMCID: PMC10408729.
SEQUENCE No. (e.g., 1, 2, 3, etc.); […] (e.g., Cells, Incubation, Reagent, etc.); VALUE and DESCRIPTION.
1; Cells; 5 uL; white, solid bottom 1536-well Greiner assay plate.
2; Compounds; 23 nL; Kalypsis pin tool (Wako USA) equipped with a 1536-well pin head to transfer to the assay plates.
3; Incubation; 48 hours; 37C incubation.
4; Reagent;5uL; CellTiter Glo (Promega).
5; Detector; 425V; Luminescence; Viewlux PerkinElmer.
NOTES (numbers refer to Sequence numbers above)
1. The cell-based screening methods employed in this study were like those previously published. Briefly, the corresponding myeloma cell lines were screened in 1,536-well plates with 500 cells, 5-uL per well for inhibition of cell viability (assessed by measuring ATP levels with CellTiterGlo).
2. NCATS MIPE 4.0 library of approved and investigational drugs were added using the Kalypsis pin tool. Wells treated with DMSO only for 100% viability and media only wells for 0% viability were used as controls.
3. The assay plates were covered and incubated for 48 hours in a 37C, 5% CO2 incubator with controlled humidity.
4. After 48 hours, CellTilter-GloTM luminescent substrate mix (Promega) reagent was added to the assay plate and plates we incubated for 5 min at room temperature.
5. Signal was measured as median relative luminescence units on a ViewLux (PerkinElmer) multiplate reader.
[1] Heske CM, Davis MI, Baumgart JT, Wilson K, Gormally MV, Chen L, Zhang X, Ceribelli M, Duveau DY, Guha R, Ferrer M, Arnaldez FI, Ji J, Tran HL, Zhang Y, Mendoza A, Helman LJ, Thomas CJ. Matrix Screen Identifies Synergistic Combination of PARP Inhibitors and Nicotinamide Phosphoribosyltransferase (NAMPT) Inhibitors in Ewing Sarcoma. Clin Cancer Res. 2017 Dec 1;23(23):7301-7311. doi: 10.1158/1078-0432.CCR-17-1121. Epub 2017 Sep 12. PMID: 28899971; PMCID: PMC6636827.
Regarding `Cc1ccc(C(=O)Nc2cccc(C(F)(F)F)c2)cc1Nc1nc(-c2cccnc2)nc2c1cnn2C`, the Potency is 11.8 µM (active).
As to `CN1[C@@H]2CCC[C@@H]1CC(NC(=O)c1nn(C)c3ccccc13)C2` (stereo not given in full), the Potency entry was “inactive”.
On to `COc1cc2ncnc(-n3nc(-c4ccccn4)nc3N)c2cc1OC`, for which the Potency was 7.43 µM (active).
The result for `O=C1NC(=O)C(=Cc2ccc3c(c2)OC(F)(F)O3)S1` reads 26.4 µM (active); that for `C=C1C(=O)OC(CCCCCCCC)C1C(=O)O` (stereo not given), 18.7 µM (active); that for `CC(C)n1nc(-c2ccc3oc(N)nc3c2)c2c(N)ncnc21`, 0.0093 µM (active).
For the compound `c1ccc2c(Cc3c[nH]c4ccccc34)c[nH]c2c1`, the Potency was 3.32 µM (active).
For `C[C@H](NC(=O)c1sccc1OCc1ccc(Cl)cc1)c1ccccc1`, the Potency was 26.4 µM (active).
As to `COCCOC(=O)C1=C(C)NC2=C(C(=O)CC(c3ccccc3OC)C2)C1c1cccc(O)c1` (stereo not given), the Potency was 1.66 µM (active).
In the case of `COc1cc(Nc2ncc(F)c(Nc3ccc4c(n3)NC(=O)C(C)(C)O4)n2)cc(OC)c1OC`, the Potency was 1.18 µM (active).
Take `COc1ccc(-c2oc3c(CC=C(C)C)c(OC4O[C@H](CO)[C@@H](O)[C@H](O)[C@@H]4O)cc(O)c3c(=O)c2OC2O[C@@H](C)[C@H](O)[C@@H](O)[C@@H]2O)cc1` (stereo not given in full): the Potency was 33.2 µM (active).
In the case of `NC(=O)c1cnc(-c2ccc(C3(N)CCC3)cc2)c(-c2ccccc2)c1`, the Potency was 10.5 µM (active).
The result for `CC=CCC=CCCC(=O)[C@H]1O[C@@H]1C(N)=O` reads 18.7 µM (active); that for `CC(C)(Cc1ccc2ccccc2c1)NC[C@@H](O)COc1cccc(Cl)c1C#N`, “inactive”.
Turning to `CC1(C)CCC[C@@]2(C)[C@@H]1CC[C@@]1(C)OC(=O)C[C@H]21`, the Potency entry is “inactive”.
With `COc1ccc2cc(-c3nc(-c4ccc(S(C)=O)cc4)[nH]c3-c3ccncc3)ccc2c1` (stereo not given) the figure was 14.8 µM (active); with `Oc1ccc(C2CCN(c3ccnc4ccccc34)CC2)cc1O`, 7.43 µM (active); with `C=C1C(=O)OC2C=C(C)CCC=C(C)CCC12` (stereo not given), 16.6 µM (active).
The result for `CS(=O)(=O)N(Cc1ccco1)CC(O)Cn1c2ccccc2c2ccccc21` (stereo not given) reads 18.7 µM (active); that for `CCOc1ccc(Nc2nc(-c3c(C)nc4ccccn34)cs2)cc1`, 0.0026 µM (active); that for `CCn1c(C(=O)N(C2CC2)C2CC2)cc2c3c(ncn3C)c(Nc3cc(C)n(C)n3)nc21`, 16.6 µM (active).
On to `Cc1c(O)cccc1C(=O)N[C@@H](CSc1ccccc1)[C@H](O)CN1C[C@H]2CCCC[C@@H]2C[C@@H]1C(=O)NC(C)(C)C`, for which the Potency is 23.5 µM (active).
For `COc1ncc(-c2ccc3nccc(-c4ccnnc4)c3c2)cc1NS(=O)(=O)c1ccc(F)cc1F`, the Potency was 0.0235 µM (active).
Take `CO[C@@H](C(=O)N1Cc2[nH]nc(NC(=O)c3ccc(N4CCN(C)CC4)cc3)c2C1)c1ccccc1`: the Potency is 0.372 µM (active).
With `CCOC(=O)C1=C(N)Oc2ccc(Br)cc2C1C(C#N)C(=O)OCC` (stereo not given), the Potency is 18.7 µM (active).
Take `Clc1ccc(COC(Cn2ccnc2)c2ccc(Cl)cc2Cl)cc1` (stereo not given): the Potency is 20.9 µM (active).
Take `NC[C@@H]1O[C@@H](O[C@H]2[C@@H](O)[C@H](O[C@@H]3[C@@H](O)[C@@H](N)C[C@H](N)[C@H]3O[C@H]3O[C@H](CN)[C@@H](O)[C@@H](O)[C@H]3N)O[C@H]2CO)[C@H](N)[C@@H](O)[C@@H]1O`: the Potency entry was “inactive”.
On to `COc1cc(N2CCC(N3CCN(C)CC3)CC2)ccc1Nc1ncnc(Nc2ccccc2S(=O)(=O)C(C)C)n1`, for which the Potency is 14.8 µM (active).
With `CC[C@@H]1C=C(C)C[C@H](C)C[C@H](OC)[C@H]2O[C@@](O)(C(=O)C(=O)N3CCCC[C@@H]3C(=O)O[C@H](C(C)=C[C@@H]3CC[C@H](Cl)[C@H](OC)C3)[C@H](C)[C@@H](O)CC1=O)[C@H](C)C[C@H]2OC` the figure was 5.26 µM (active); with `Cn1c(N2CCCCS2(=O)=O)nc(C(=O)NCc2ccc(F)cc2)c(O)c1=O`, “inactive”.
For `NC(CO)(CO)CCc1ccc(Sc2cccc(OCc3ccccc3)c2)cc1Cl`, the Potency was 9.35 µM (active).
For `CC(C)(C(=O)NCC(F)(F)C(F)(F)F)C(=O)N[C@@H]1C(=O)Nc2ccccc2-c2ccccc21`, the Potency is 18.7 µM (active).
For the compound `N[C@H](CSC(c1ccccc1)(c1ccccc1)c1ccccc1)C(=O)O`, the Potency is 7.43 µM (active).
On to `CC(C)=CC[C@@H](O)C1=CC(=O)c2c(O)ccc(O)c2C1=O`, for which the Potency was 0.296 µM (active).
Turning to `CC1(C)CCC2=C(O1)c1ccccc1C(=O)C2=O`, the Potency was 20.9 µM (active).
On to `CS(=O)c1ccc(-c2nc(-c3ccc(F)cc3)c(-c3ccncc3)[nH]2)cc1` (stereo not given), for which the Potency is 3.4 µM (active).
With `CN(C)Cc1ccc(-c2nc3cccc4c3n2CCNC4=O)cc1` the figure was 16.6 µM (active); with `O=C(O)c1ccccc1C(=O)Nc1ccc(-c2ccccc2)cc1`, “inactive”.
Take `CC1(C)O[C@H]2C[C@@H]3[C@H]4CCC5=CC(=O)C=C[C@]5(C)[C@@]4(F)[C@@H](O)C[C@]3(C)[C@]2(C(=O)CO)O1`: the Potency entry was “inactive”.
The result for `COc1cccc(-c2cc(=O)c3ccccc3o2)c1N` reads 2.35 µM (active).
